This is a sample that favours compounds with a hit; in the whole collection about 18% have one here.
Six1-Eya2 inh: blocks human Six1 binding to Eya2. Q15475+O00167. AlphaScreen GST-Six1/His-Eya2 binding, biochemical; stronger effect = lower value. activity change, % (concentration not given with the values). 360,000 tested, 0.56% active; in the data active = activity change below about -65%; inconclusive = mostly about -30% to -63%
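AlphaScreen luminescence read after one hour at 37 °C in darkness. Pin-transferred compounds met GST-Six1 and His-Eya2 protein (5X stock 250 nM/500 nM) plus glutathione donor and Ni-chelate acceptor beads (5X, 50 ug/mL).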
TDP1 inh: blocks human tyrosyl-DNA phosphodiesterase 1; AID 485290; Q9NUW8; 350,000 tested, 0.28% active; Potency, µM (doses to about 130 µM), inactives show at the highest dose activity change, negative = inhibition, hits mostly inhibitors; recombinant TDP1, AlphaScreen DNA substrate cleavage; also: potency is read from the fitted curve at half-maximal effect; nearly all actives have a fitted effect of over 40% in size
Target sequence (Q9NUW8 whole entry, looked up): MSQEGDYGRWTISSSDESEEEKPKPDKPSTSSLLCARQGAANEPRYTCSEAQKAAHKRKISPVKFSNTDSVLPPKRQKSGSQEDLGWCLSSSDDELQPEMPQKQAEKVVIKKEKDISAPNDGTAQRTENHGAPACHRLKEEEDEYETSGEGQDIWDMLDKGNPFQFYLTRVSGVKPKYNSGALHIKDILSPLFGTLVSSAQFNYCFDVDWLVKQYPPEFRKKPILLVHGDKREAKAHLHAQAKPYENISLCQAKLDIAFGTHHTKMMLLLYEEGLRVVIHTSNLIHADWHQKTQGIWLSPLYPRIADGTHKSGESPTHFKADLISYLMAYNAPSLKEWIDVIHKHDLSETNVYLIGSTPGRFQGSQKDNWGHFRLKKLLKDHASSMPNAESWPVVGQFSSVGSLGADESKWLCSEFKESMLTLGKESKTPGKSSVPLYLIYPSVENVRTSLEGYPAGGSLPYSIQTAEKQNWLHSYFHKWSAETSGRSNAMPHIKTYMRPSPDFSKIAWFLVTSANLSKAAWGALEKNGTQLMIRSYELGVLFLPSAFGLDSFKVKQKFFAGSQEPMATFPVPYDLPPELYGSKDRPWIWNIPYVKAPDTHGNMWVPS
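E. coli-derived human Tdp1, 1 nM final. Cpd preinc 15 min RT; substrate 15 nM final, 5 min RT; AS bead mix 10 ug/ml final, 10 min RT. Signal loss = tyrosine-FITC cleavage. No-enzyme wells = max signal.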
DT40 TDP1 no CPT: qHTS for Inhibitors of human tyrosyl-DNA phosphodiesterase 1 (TDP1): qHTS in cells in absence of CPT; DT40 Tdp1-/- hTDP1 cells, no CPT, ATP luminescence, 48 h; Potency, µM (top dose mostly 46.2 µM), inactives show top-dose activity change, negative = growth inhibition, usual class: inhibitors; 420,000 tested, 15% active; also: potency is read from the fitted curve at half-maximal effect; nearly all actives have a fitted effect of over 55% in size
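Chicken DT40 Tdp1-/- cells complemented with human TDP1, screened without camptothecin (DMSO vehicle only), 400 cells/well. Compounds pin-transferred, cells incubated at 37 °C for at least 48 hr. Growth read as ATP-dependent luminescence (CellTiter-Glo, 30 min at RT).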
CtBP-E1A blk: CtBP/E1A binding inhibition. AlphaScreen GST-E1A/His-CtBP binding, 1536-well; stronger effect = lower value. activity change, % (test concentration not listed). 340,000 tested, 0.49% active. AID 651724; in the data active = activity change below about -65%; inconclusive = mostly about -30% to -63%
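AlphaScreen with 125 nM GST-E1A and 125 nM His-CtBP (5X stocks) in Tris pH 8.0, 300 mM NaCl, BSA, Tween 20, TCEP. Compounds preincubated 2 h at 37 deg C, then glutathione donor/nickel acceptor beads added for 1 h at 37 deg C in dark.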
IL-1B inflam inh: blocks inflammasome-driven IL-1 beta release. activity change, % at 57.5 µM. THP-1 LPS/ATP IL-1B secretion, AlphaLISA, 16 h; stronger effect = lower value. 360,000 tested, 4.7% active; in the data active = activity change below about -50%; inconclusive = mostly about -30% to -49%
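Secreted IL-1B measured by AlphaLISA bead assay after 16 h compound exposure of THP-1 cells; compounds (final up to 57.5 uM) added 1 h before LPS (250 ng/mL) and ATP (1.25 mM) stimulation; lower signal means less secretion.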
TDP1 cell CPT: DT40-hTDP1 cell growth loss with CPT; Potency, µM (top dose mostly 46.2 µM), inactives show top-dose activity change, negative = growth inhibition, actives largely listed as inhibitors; chicken DT40 Tdp1-/-;hTDP1 cells + 20 nM CPT, ATP luminescence, 48 h; 420,000 tested, 12% active; AID 686979; also: potency is read from the fitted curve at half-maximal effect; nearly all actives have a fitted effect of over 55% in size
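Chicken DT40 Tdp1-/- cells complemented with human TDP1, 400 cells/well, exposed to compounds plus 20 nM camptothecin for at least 48 h at 37 C; viability read as ATP content by CellTiter-Glo luminescence.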
Active calls of the source: *; [ ] = dose if it differs, or a comment. Unless noted, calls follow the shape of the dose curve; as a rule, active = well fitted curve in the direction sought with a large enough effect; inconclusive = small, poorly fitted or top-dose-only effect, or another doubt; inactive = no such curve, though single readings can be large; an effect the other way counts as inactive or inconclusive. % is scaled to controls: 0 for no effect and ±100 for the full control effect.

What do the screens show for `CC(=NNC(=S)N1CCCC1)c1ccccn1`?
Six1-Eya2 inh: inconclusive; DT40 TDP1 no CPT: -90%; CtBP-E1A blk: -20; IL-1B inflam inh: 77; TDP1 cell CPT: -83%

What do the screens show for `NC(=O)c1c(C(F)(F)F)cc(-c2ccccc2)nc1NCCO`?
Six1-Eya2 inh: 0; TDP1 inh: 5%; DT40 TDP1 no CPT: -15%; CtBP-E1A blk: -2; IL-1B inflam inh: 5; TDP1 cell CPT: -24%

Results for CCOC(=O)Nc1ccc2nc(-c3cscn3)[nH]c2c1 ?
Six1-Eya2 inh: -1; DT40 TDP1 no CPT: 5.8µM*; CtBP-E1A blk: -5; IL-1B inflam inh: 5; TDP1 cell CPT: 6.5µM*

How did O=C(CSc1nc2ccccc2nc1Cc1ccc(F)cc1)Nc1ccc2c(c1)OCO2 do in these assays?
TDP1 inh: 3%; DT40 TDP1 no CPT: inconclusive; TDP1 cell CPT: inconclusive

How did CCCC(=O)N1CCN(c2ccc(NC(=O)c3ccc([N+](=O)[O-])o3)cc2Cl)CC1 do in these assays?
Six1-Eya2 inh: -5; TDP1 inh: 1%; DT40 TDP1 no CPT: 5.8µM*; CtBP-E1A blk: 25; IL-1B inflam inh: -110*; TDP1 cell CPT: 0.92µM*

What do the screens show for `CC(C)C[C@H]1COc2cc(N3CCN(Cc4ccccc4F)CC3)ccc2S(=O)(=O)N1`?
Six1-Eya2 inh: 8; DT40 TDP1 no CPT: inconclusive; CtBP-E1A blk: -21; IL-1B inflam inh: 14; TDP1 cell CPT: inconclusive

Results for CCOc1ccc(CNCCN2CCCC2)cc1 ?
Six1-Eya2 inh: -8; DT40 TDP1 no CPT: 21µM*; CtBP-E1A blk: 1; IL-1B inflam inh: -15; TDP1 cell CPT: inconclusive

What do the screens show for `O=C(Cc1ccc(Cl)c(Cl)c1)Nc1ccccc1N1CCOCC1`?
Six1-Eya2 inh: -2; TDP1 inh: 7%; DT40 TDP1 no CPT: inconclusive; CtBP-E1A blk: 9; IL-1B inflam inh: 19; TDP1 cell CPT: 23µM*

How did Cc1cn2c(=O)cc(COc3ccc(NC(=O)c4ccccc4C)cc3)nc2s1 do in these assays?
TDP1 inh: 9%; DT40 TDP1 no CPT: -5%; TDP1 cell CPT: -10%

What do the screens show for `COc1cccc(OCc2ccc(Cn3nc(NC(=O)NCCc4ccc(OC)c(OC)c4)c4ccccc43)cc2)c1`?
Six1-Eya2 inh: -15; DT40 TDP1 no CPT: inconclusive; CtBP-E1A blk: 1; IL-1B inflam inh: -11; TDP1 cell CPT: -28%

How did Cc1ccc(S(=O)(=O)n2cc(-c3ccccc3)c3ccccc32)cc1 do in these assays?
Six1-Eya2 inh: 0; TDP1 inh: 0%; DT40 TDP1 no CPT: 2.3µM*; CtBP-E1A blk: 22; IL-1B inflam inh: 69; TDP1 cell CPT: 3.7µM*

Results for CCN1CCN(CCCCSc2ccccc2)CC1 ?
TDP1 inh: -5%

What do the screens show for `COc1ccc(Cl)cc1NC(=O)c1noc(C)c1[N+](=O)[O-]`?
Six1-Eya2 inh: 7; TDP1 inh: 3%; DT40 TDP1 no CPT: 2.3µM*; IL-1B inflam inh: 5; TDP1 cell CPT: 2.9µM*

Results for CCCCn1c(CCC)nc([N+](=O)[O-])c1Sc1ccc(Cl)cn1 ?
Six1-Eya2 inh: -1; TDP1 inh: -5%; DT40 TDP1 no CPT: inconclusive; CtBP-E1A blk: -2; IL-1B inflam inh: inconclusive; TDP1 cell CPT: 18µM*

What do the screens show for `COc1ccc(/C=C\C(=O)Nc2ccccc2C(=O)O)cc1OC`?
TDP1 inh: -4%[56.1 µM]; DT40 TDP1 no CPT: 13µM*; TDP1 cell CPT: 13µM*

What do the screens show for `COc1ccc2nc(NC(=O)C3CCN(S(=O)(=O)c4cccc5nsnc45)CC3)sc2c1`?
Six1-Eya2 inh: -29; TDP1 inh: 4%; DT40 TDP1 no CPT: inconclusive; CtBP-E1A blk: inconclusive; IL-1B inflam inh: -77*; TDP1 cell CPT: 15µM*

Results for COc1ccccc1N1CCN(S(=O)(=O)c2ccc(-c3cc(C(F)(F)F)on3)s2)CC1 ?
TDP1 inh: 0%; DT40 TDP1 no CPT: inconclusive; TDP1 cell CPT: inconclusive

What do the screens show for `COc1ccccc1N(C(=O)c1snc(C(N)=O)c1N)C(C(=O)NC1CCCC1)c1ccco1` (configuration not stated)?
Six1-Eya2 inh: -1; TDP1 inh: 4%; DT40 TDP1 no CPT: -17%; CtBP-E1A blk: 5; IL-1B inflam inh: -8; TDP1 cell CPT: inconclusive

What do the screens show for `NC(=O)c1ccc(SCC(=O)OCC(=O)NCc2ccco2)c([N+](=O)[O-])c1`?
Six1-Eya2 inh: -5; TDP1 inh: 1%; DT40 TDP1 no CPT: 13%; CtBP-E1A blk: -3; IL-1B inflam inh: 14; TDP1 cell CPT: 18%

How did CCCCNc1nc(-c2ccccc2)cc(C(F)(F)F)c1C(N)=O do in these assays?
Six1-Eya2 inh: 6; TDP1 inh: -2%[56.1 µM]; DT40 TDP1 no CPT: inconclusive; CtBP-E1A blk: 8; IL-1B inflam inh: -70*; TDP1 cell CPT: inconclusive

What do the screens show for `CN(C)S(=O)(=O)N1CCC(Oc2cccc(C(=O)NC3CCCCCC3)c2)CC1`?
Six1-Eya2 inh: 0; TDP1 inh: 0%; DT40 TDP1 no CPT: 15µM*; CtBP-E1A blk: 1; IL-1B inflam inh: 1; TDP1 cell CPT: 18µM*

What do the screens show for `CCc1ccc(NC(=O)c2ccc3c(c2)c(C)c(C)n3Cc2ccccc2)cc1`?
TDP1 inh: 0%; DT40 TDP1 no CPT: 5.2µM*; TDP1 cell CPT: 5.8µM*

What do the screens show for `CC(C)C(NS(=O)(=O)c1cccs1)C(=O)NCCCN1CCCCCC1` (configuration not stated)?
Six1-Eya2 inh: 17; DT40 TDP1 no CPT: -6%; IL-1B inflam inh: 0; TDP1 cell CPT: 2%

How did Cc1nnc(NC(=O)C2CCN(S(=O)(=O)c3ccc(Cl)cc3)CC2)s1 do in these assays?
Six1-Eya2 inh: 12; TDP1 inh: 0%; DT40 TDP1 no CPT: -1%; CtBP-E1A blk: -13; IL-1B inflam inh: 7; TDP1 cell CPT: 2%

Results for CC1CCCCC1NC(=O)c1nn(C)c2c1CS(=O)(=O)c1ccccc1-2 (configuration not stated) ?
Six1-Eya2 inh: 3; TDP1 inh: 1%; DT40 TDP1 no CPT: -3%; CtBP-E1A blk: 1; IL-1B inflam inh: 12; TDP1 cell CPT: inconclusive

Results for Cc1ccc(C(=O)CSc2nnc3c4ccccc4nc(C(C)(C)C)n23)cc1 ?
Six1-Eya2 inh: 6; TDP1 inh: 0%; DT40 TDP1 no CPT: 12µM*; CtBP-E1A blk: -16; IL-1B inflam inh: -13; TDP1 cell CPT: inconclusive

Results for O=C(Cn1ccc2cc(S(=O)(=O)N3CCCC3)ccc21)NCc1ccc(Cl)cc1 ?
TDP1 inh: 3%; DT40 TDP1 no CPT: -27%; TDP1 cell CPT: inconclusive

Bioassay records deposited in PubChem BioAssay by National Center for Advancing Translational Sciences (NCATS).
